# CSC inhib – cancer stem cell viability inhibitors, primary screen, luminescence; cancer stem cell-like cells viability; inhibition, % at 7.5 µM; hit rate 1.1% among 300,000; AID 2717, 2010; in the data active = inhibition above about 75%; tested in HMLE shEcad cells
# Beta apoptosis – inhibitors of cytokine-induced beta cell apoptosis, primary screen, luminescence; INS-1E cytokine-induced death, ATP luminescence, 48 h; percent of positive-control rescue, neutral wells zero; protection from apoptosis, % (concentration not given with the values); hit rate 0.8% among 300,000; AID 435005, 2010;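 active = Every replicate reaches about 75%, or at least half do and their mean reaches it too, limit read from the data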;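 also: 0% = cytokine-treated negative control wells and 100% = positive control rescue; higher means more ATP so stronger rescue from cytokine killing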
# Shn3 3UTR inh – reduction of Shn3 3'UTR firefly luciferase signal, primary screen, Schnurri-3 inhibitor project, cell-based, Clone20 osteoblasts, set 2; Clone20 osteoblast Shn3 3'UTR firefly luciferase, 24 h; hit rate 0.52% among 360,000; inhibition, % at 12.5 µM;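 active = mean inhibition of at least 75% with every replicate also reaching 75%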;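 also: 0% = median of neutral control wells and 100% = pilot-screen positive control compound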
# Gli-Sufu antag – Gli-Sufu pathway antagonists, primary screen, luciferase luminescence, Sufu-KO-LIGHT cells, uHTS. Sufu-KO-LIGHT fibroblasts, Gli luciferase reporter luminescence. inhibition, % at 5 µM. AID 588413, 2011. hit rate 0.74% among 340,000;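 active = inhibition above about 55%, limit read from the data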;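 also: 0% = DMSO-treated cells and 100% = wells with medium but no cells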
# Mdm2 MdmX PPI – inhibitors of human Mdm2-MdmX association, primary screen, cell-based, luminescence, split luciferase, SaOS-2, uHTS; Protein Mdm4 (Homo sapiens) + E3 ubiquitin-protein ligase Mdm2 (Homo sapiens), …; SaOS-2 split-luciferase Mdm2/MdmX complementation; inhibition, % at 8 µM; hit rate 3% among 330,000; AID 485346, 2010;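 active = inhibition of at least 50% at 8 µM in the primary screen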
# PAX8 reporter – inhibitors of PAX8-driven TPO luciferase reporter, primary screen, RMG-I cells, single concentration; SteadyGlo, 24 h; inhibition, % at 12.6 µM; hit rate 1.2% among 360,000; AID 652154, 2013;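 active = mean replicate inhibition at least 60% with every replicate also reaching 60%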;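 also: luciferase light reporting Pax8 driven TPO promoter activity; plate controls were median of neutral control wells for no effect and mitoxantrone controls for full effect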
# Mdm2-MdmX conf – Mdm2-MdmX complex disruptors, retested hits, confirmation, luminescence, single concentration | shares compounds with Mdm2 MdmX PPI | Mdm2-MdmX binding, luminescent assay | inhibition, % at 8 µM | hit rate 55% among 10,000; in the data active = inhibition above about 40%
# Full FLuc ctr – full-length luciferase signal inhibition, confirmation, counter-screen for Mdm2/MdmX interaction inhibitor project, cell-based, single concentration, SaOS-2 | SaOS-2 full-length luciferase counterscreen, luminescence | shares compounds with Mdm2 MdmX PPI | inhibition, % at 8 µM | hit rate 77% among 6,200 | AID 504607, 2011;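 active = mean inhibition at 8 µM reaching about 37%, which flags the compound as non-specific, limit read from the data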;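 also: p53-null SaOS-2 cells with luciferase driven by a doxycycline-inducible promoter; compound on cells about two nights before reading with doxycycline added after day one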
# Numbers without * were called inactive; . = no result shown. Only some compounds are listed: those with a hit (about 4% of all), similar ones and a draw of the others.
SMILES,CSC inhib,Beta apoptosis,Shn3 3UTR inh,Gli-Sufu antag,Mdm2 MdmX PPI,PAX8 reporter,Mdm2-MdmX conf,others
CC(C)C[C@@H](C(=O)NC1CCN(Cc2ccccc2)CC1)N1C(=O)N2CCc3c([nH]c4ccccc34)[C@@]2(C)C1=O,12,7,8,-2,60*,.,46*,Full FLuc ctr=58*
CC(=O)N1CC[C@@H]2[C@H]1c1cc(-c3ccccc3)ccc1N(C)[C@H]2CO,.,.,.,.,.,24,.,
COc1ccccc1/C=C1\SC(=S)N(Nc2nc(C)cc(C)n2)C1=O,15,4,5,1,-19,.,.,
Cc1ccc2[nH]c(=O)c(CN(Cc3cccs3)Cc3nnnn3Cc3ccccc3)cc2c1,5,-8,12,1,50,.,21,
COc1cccc(-n2nc(C(N)=O)c(O)cc2=O)c1,4,-5,-11,1,16,-14,.,
O=C(N/N=C/c1c(F)cccc1Cl)C(=O)N1CCCCCC1,-6,-2,5,-27,56*,-5,0,
c1coc(CNc2ncnc3sc4c(c23)CCCCC4)c1,-3,3,-2,-7,13,.,.,
COc1cc(CNn2c(C)n[nH]c2=S)cc(Br)c1OCc1ccc(F)cc1,10,.,-48,8,17,3,.,
Cc1c(NC(=O)Nc2ccc(Cl)cc2)c(=O)n(-c2ccccc2)n1C,.,.,-17,25,-25,.,.,
CNC[C@@H]1Oc2ncc(Br)cc2C(=O)N([C@@H](C)CO)C[C@@H]1C,.,.,.,.,.,-20,.,
CCCNC(=O)N(C)C[C@@H]1Oc2cc(C#CC(C)(C)O)ccc2S(=O)(=O)N([C@H](C)CO)C[C@@H]1C,.,.,.,.,.,12,.,
O=C1/C(=C/c2cccc(Br)c2)SC(=S)N1CCC(=O)N(CCO)c1ccccc1,47,-33,-16,1,52*,90*,11,
CC(=O)Nc1cc2ccccc2oc1=O,12,-1,17,-4,14,-19,.,
CC1CN(C(=O)Nc2ccccc2)c2ccccc2-[n+]2ccsc21 (stereo not given),-6,1,14,8,-3,4,.,
COc1ccc(/C=N/n2cnc3c([nH]c4ccc(C)cc43)c2=O)cc1CN1CCCC1,0,14,-16,16,19,20,.,
CCC1CCCCN1CCCNC(=O)c1ccc(/C=C2/Sc3ccccc3NC2=O)cc1 (stereo not given),-2,29,22,-6,86*,-11,40,Full FLuc ctr=55*
Cc1c(C(=O)OCc2ccccc2)[nH]c2c1C(=O)CC(c1ccco1)C2 (stereo not given),62,23,86*,51,67*,.,63*,Full FLuc ctr=81*
CC=Cc1ccc2n(c1=O)C[C@H]1[C@H](CO)[C@@H](C(=O)NCc3ccccn3)[C@@H]2N1CCC (mixture of isomers),.,.,.,.,.,-10,.,
COc1ccc(C2=Nn3c(nnc3-c3ccccc3Cl)SC2)cc1OCC1CC1,.,17,54,9,73*,56,57*,Full FLuc ctr=45*
COc1ccccc1CN(Cc1nc2ccccc2c(=O)[nH]1)S(=O)(=O)c1ccc2ccccc2c1,37,8,21,0,72*,.,14,
CN(C)CCCNC(=O)c1ccc(-c2cc(O)c3ncccc3c2)cc1,.,-10,45,-5,55*,19,34,Full FLuc ctr=55*
Cc1ccc(S(=O)(=O)N(C)C[C@H]2Oc3c(NC(=O)Nc4c(C)noc4C)cccc3C(=O)N([C@@H](C)CO)C[C@H]2C)cc1,.,.,.,.,.,-33,.,
